# Measurements published in publication PMC7862700, “An all-to-all approach to the identification of sequence-specific readers for epigenetic DNA modifications on cytosine”.
# How the values were obtained:
# Assay in all cases: DAPPL (digital affinity profiling via proximity ligation, sequencing); 10 mM Tris-HCl pH 7.5, 50 mM NaCl, 1 mM DTT, 4% glycerol, room temperature, 30 min; GST-TFs on glutathione beads, 16-mer random dsDNA library, 0.1% formaldehyde crosslink after washing; high values mean tight binding
# FEV = biological target: T1, FEV (Homo sapiens, UniProt Q99581 1-238); details: protein: recombinant; tags: N-terminal GST; dsDNA, one strand shown
# T1 sequence: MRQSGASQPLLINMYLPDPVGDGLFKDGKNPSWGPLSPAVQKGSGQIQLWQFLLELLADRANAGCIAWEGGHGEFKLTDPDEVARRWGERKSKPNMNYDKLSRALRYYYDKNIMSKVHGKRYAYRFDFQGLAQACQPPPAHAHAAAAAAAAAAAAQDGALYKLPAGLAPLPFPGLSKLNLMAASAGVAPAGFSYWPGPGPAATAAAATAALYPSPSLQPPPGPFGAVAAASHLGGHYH
# Method in brief: (§1)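 After expression in yeast as GST fusions, human transcription factors were bound to glutathione beads, DNA-barcoded and mixed with a tag-only sample. The pools were incubated with 200 nmole of a 16-mer random double-stranded DNA library in Tris/NaCl/DTT/glycerol buffer (30 min, room temperature), washed and crosslinked with 0.1% formaldehyde. Proximity ligation with BsaI/T4 ligase ran for 1 h at 37 °C, before PCR amplification and sequencing on an Illumina NextSeq500. Binding signal is a hexamer's read frequency for a factor divided by its frequency for the tag-only sample.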
# ETV5 = ETV5 (Homo sapiens, UniProt P41161 1-510); details: protein: recombinant; tags: N-terminal GST; dsDNA, one strand shown
# ETV5, sequence (P41161 whole entry): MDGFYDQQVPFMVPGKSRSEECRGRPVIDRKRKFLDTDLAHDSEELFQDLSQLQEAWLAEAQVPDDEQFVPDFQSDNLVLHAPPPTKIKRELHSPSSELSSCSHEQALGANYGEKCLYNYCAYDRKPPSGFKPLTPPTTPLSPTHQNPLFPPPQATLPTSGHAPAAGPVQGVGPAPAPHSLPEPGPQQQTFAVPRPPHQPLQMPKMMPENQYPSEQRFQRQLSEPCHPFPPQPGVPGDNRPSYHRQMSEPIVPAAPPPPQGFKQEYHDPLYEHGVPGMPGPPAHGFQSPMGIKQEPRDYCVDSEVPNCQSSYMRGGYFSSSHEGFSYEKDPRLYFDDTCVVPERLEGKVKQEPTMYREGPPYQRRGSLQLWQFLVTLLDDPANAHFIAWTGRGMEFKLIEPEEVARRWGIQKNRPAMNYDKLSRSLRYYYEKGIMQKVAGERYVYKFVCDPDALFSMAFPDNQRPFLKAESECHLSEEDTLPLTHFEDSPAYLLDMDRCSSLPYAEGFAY
# Method in brief: as §1
# HSF1 = HSF1 (Homo sapiens, UniProt Q00613 1-529); details: protein: recombinant; tags: N-terminal GST; chain copies: 3; dsDNA, one strand shown
# HSF1, sequence (Q00613 whole entry): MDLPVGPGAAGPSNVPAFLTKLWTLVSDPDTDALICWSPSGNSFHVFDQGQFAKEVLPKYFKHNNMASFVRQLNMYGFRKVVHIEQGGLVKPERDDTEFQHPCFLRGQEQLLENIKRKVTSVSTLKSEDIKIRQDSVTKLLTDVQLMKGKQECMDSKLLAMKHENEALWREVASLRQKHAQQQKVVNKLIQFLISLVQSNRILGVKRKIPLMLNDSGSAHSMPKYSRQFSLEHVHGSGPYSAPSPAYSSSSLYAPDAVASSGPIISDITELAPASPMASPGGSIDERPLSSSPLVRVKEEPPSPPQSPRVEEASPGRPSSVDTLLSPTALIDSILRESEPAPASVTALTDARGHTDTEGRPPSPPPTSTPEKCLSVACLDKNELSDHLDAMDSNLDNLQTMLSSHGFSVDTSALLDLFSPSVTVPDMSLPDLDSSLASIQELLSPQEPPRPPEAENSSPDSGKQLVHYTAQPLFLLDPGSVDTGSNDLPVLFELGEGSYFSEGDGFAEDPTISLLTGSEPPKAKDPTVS
# Method in brief: as §1
# SPIC = biological target: T2, SPIC (Homo sapiens, UniProt Q8N5J4 1-248); details: protein: recombinant; tags: N-terminal GST; dsDNA, one strand shown
# T2 sequence: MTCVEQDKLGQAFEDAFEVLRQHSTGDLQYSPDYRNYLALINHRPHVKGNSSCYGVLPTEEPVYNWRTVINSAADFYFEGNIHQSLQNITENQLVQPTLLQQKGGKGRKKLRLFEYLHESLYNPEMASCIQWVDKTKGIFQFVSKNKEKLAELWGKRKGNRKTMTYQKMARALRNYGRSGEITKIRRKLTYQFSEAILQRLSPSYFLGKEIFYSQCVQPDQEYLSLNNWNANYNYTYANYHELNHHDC
# Method in brief: as §1
# ELF4 = ELF4 (Homo sapiens, UniProt Q99607 1-663); details: protein: recombinant; tags: N-terminal GST; dsDNA, one strand shown
# ELF4, sequence (Q99607 whole entry): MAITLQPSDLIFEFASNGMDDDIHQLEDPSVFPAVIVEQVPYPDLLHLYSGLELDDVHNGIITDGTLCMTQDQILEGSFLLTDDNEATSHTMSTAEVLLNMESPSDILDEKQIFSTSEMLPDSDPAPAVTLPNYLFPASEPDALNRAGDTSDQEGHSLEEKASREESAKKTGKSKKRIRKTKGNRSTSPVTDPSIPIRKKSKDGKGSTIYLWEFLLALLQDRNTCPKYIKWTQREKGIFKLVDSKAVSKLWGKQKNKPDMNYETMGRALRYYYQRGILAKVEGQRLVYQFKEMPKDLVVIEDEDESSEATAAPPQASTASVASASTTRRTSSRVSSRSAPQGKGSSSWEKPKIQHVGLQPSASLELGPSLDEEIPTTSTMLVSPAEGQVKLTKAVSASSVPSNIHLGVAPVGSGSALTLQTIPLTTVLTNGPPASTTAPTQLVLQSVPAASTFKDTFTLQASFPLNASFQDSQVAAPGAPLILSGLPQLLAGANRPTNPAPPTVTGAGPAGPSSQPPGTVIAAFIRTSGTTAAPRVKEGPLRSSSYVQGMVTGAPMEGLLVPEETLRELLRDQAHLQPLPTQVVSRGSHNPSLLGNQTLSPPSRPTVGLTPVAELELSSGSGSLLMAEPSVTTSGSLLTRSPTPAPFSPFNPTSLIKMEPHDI
# Method in brief: as §1
# ELK4 = biological target: T3, ELK4 (Homo sapiens, UniProt P28324-2 1-405); details: protein: recombinant; tags: N-terminal GST; dsDNA, one strand shown
# T3 sequence: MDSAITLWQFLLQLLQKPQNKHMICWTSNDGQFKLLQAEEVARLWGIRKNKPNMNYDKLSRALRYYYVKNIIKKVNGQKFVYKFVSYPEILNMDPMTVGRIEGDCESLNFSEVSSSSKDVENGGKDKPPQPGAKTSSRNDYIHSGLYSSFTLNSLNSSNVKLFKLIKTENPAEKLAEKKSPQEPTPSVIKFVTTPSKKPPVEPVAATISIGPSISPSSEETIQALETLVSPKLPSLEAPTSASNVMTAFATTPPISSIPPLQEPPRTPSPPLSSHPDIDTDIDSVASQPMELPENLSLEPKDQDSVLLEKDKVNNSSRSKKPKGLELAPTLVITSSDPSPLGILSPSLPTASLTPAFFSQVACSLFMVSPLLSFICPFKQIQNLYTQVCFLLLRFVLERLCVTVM
# Method in brief: as §1
# ETV2 = biological target: T4, ETV2 (Homo sapiens, UniProt O00321 1-342); details: protein: recombinant; tags: N-terminal GST; dsDNA, one strand shown
# T4 sequence: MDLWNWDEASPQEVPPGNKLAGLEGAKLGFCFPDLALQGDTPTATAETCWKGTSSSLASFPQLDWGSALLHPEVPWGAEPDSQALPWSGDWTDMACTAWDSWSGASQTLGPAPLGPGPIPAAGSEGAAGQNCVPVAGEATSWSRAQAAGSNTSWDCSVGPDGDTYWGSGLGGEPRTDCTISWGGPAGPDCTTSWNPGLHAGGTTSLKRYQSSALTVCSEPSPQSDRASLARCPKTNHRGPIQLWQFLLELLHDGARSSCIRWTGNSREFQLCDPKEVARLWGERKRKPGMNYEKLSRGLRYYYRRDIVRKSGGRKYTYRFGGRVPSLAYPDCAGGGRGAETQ
# Method in brief: as §1
# ELF3 = biological target: T5, ELF3 (Homo sapiens, UniProt P78545 1-371); details: protein: recombinant; tags: N-terminal GST; dsDNA, one strand shown
# T5 sequence: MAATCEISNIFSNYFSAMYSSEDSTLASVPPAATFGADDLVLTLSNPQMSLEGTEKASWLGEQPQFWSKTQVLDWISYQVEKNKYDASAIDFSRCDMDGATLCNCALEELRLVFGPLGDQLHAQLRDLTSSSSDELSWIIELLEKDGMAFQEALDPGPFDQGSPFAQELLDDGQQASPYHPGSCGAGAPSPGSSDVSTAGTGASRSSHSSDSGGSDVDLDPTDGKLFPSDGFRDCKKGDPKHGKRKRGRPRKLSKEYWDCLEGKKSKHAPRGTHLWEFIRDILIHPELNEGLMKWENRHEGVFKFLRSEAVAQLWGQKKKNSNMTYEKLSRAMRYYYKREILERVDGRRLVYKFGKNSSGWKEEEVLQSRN
# Method in brief: as §1
# CRX = CRX (Homo sapiens, UniProt O43186 1-299); details: protein: recombinant; tags: N-terminal GST; dsDNA, one strand shown
# CRX, sequence (O43186 whole entry): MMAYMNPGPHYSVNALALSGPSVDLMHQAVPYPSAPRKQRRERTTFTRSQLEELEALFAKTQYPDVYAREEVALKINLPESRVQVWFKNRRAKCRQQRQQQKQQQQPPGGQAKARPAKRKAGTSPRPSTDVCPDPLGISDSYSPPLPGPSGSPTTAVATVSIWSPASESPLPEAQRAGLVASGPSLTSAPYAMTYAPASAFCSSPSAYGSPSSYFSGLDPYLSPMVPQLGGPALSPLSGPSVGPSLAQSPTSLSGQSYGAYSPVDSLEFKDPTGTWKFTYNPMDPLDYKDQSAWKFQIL
# Method in brief: as §1
# ETV1 = ETV1 (Homo sapiens, UniProt P50549 1-477); details: protein: recombinant; tags: N-terminal GST; dsDNA, one strand shown
# ETV1, sequence (P50549 whole entry): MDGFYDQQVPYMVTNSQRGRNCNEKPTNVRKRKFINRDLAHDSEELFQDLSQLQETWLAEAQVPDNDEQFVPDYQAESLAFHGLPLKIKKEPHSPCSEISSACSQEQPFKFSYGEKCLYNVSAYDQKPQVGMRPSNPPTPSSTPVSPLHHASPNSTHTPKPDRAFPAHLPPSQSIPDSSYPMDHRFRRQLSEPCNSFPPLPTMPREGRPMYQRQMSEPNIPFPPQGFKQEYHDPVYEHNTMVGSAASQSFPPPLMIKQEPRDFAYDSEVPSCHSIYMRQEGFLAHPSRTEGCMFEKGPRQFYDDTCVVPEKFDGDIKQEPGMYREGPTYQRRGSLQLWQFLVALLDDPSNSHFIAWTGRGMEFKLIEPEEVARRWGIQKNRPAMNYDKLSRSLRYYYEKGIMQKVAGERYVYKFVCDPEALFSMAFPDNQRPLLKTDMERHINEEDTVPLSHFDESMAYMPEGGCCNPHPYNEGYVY
# Method in brief: as §1
# ERF = biological target: T6, ERF (Homo sapiens, UniProt P50548 1-548); details: protein: recombinant; tags: N-terminal GST; dsDNA, one strand shown
# T6 sequence: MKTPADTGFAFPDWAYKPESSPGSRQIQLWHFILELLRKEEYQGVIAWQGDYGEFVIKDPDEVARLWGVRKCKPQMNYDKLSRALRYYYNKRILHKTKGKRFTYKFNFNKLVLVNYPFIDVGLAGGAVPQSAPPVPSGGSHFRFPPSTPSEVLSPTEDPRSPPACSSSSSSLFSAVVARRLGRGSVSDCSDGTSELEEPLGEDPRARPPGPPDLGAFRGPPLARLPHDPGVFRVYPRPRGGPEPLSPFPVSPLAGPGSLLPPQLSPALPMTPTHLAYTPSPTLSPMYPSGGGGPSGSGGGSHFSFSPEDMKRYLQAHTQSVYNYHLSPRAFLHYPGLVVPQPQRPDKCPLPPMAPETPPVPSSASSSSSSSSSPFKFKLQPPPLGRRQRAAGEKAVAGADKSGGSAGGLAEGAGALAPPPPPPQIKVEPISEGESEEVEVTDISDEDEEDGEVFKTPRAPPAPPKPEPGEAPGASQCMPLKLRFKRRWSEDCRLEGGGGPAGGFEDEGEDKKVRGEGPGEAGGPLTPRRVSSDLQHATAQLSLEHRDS
# Method in brief: as §1
# ETV3L = biological target: T7, ETV3L (Homo sapiens, UniProt Q6ZN32 1-361); details: protein: recombinant; tags: N-terminal GST; dsDNA, one strand shown
# T7 sequence: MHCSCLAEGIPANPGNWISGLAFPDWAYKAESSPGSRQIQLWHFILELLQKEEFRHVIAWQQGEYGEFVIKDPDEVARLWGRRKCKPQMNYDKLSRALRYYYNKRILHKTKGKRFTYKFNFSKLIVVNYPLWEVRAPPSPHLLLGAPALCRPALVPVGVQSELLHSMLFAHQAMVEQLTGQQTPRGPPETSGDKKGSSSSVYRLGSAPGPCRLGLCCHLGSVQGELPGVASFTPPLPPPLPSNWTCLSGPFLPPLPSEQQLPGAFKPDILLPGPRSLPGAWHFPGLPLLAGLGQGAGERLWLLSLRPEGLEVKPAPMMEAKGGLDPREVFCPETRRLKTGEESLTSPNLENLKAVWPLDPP
# Method in brief: as §1
# ETS2 = biological target: T8, ETS2 (Homo sapiens, UniProt P15036 1-469); details: protein: recombinant; tags: N-terminal GST; dsDNA, one strand shown
# T8 sequence: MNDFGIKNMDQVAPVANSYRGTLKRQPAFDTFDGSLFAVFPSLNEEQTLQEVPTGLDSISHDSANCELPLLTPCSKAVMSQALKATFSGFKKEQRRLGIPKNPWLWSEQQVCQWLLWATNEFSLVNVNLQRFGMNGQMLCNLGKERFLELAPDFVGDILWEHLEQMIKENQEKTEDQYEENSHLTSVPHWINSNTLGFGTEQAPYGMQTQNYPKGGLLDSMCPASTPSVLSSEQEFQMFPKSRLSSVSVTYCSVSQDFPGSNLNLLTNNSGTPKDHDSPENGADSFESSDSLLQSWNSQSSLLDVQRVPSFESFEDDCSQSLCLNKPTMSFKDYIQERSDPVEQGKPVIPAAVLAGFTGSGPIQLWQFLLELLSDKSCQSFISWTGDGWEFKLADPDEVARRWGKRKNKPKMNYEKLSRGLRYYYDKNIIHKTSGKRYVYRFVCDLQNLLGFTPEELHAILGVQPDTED
# Method in brief: as §1
# SPDEF = biological target: T9, SPDEF (Homo sapiens, UniProt O95238 1-335); details: protein: recombinant; tags: N-terminal GST; dsDNA, one strand shown
# T9 sequence: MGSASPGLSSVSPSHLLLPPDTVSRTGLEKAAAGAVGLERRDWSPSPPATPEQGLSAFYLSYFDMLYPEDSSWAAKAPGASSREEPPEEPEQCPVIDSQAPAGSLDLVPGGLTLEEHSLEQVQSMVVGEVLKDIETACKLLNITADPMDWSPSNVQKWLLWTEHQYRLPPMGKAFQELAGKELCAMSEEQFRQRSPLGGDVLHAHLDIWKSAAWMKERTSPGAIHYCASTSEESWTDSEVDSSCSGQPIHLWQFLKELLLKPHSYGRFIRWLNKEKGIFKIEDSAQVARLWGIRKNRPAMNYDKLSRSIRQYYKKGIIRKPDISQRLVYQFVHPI
# Method in brief: as §1
# ETV7 = biological target: T10, ETV7 (Homo sapiens, UniProt Q9Y603 1-341); details: protein: recombinant; tags: N-terminal GST; dsDNA, one strand shown
# T10 sequence: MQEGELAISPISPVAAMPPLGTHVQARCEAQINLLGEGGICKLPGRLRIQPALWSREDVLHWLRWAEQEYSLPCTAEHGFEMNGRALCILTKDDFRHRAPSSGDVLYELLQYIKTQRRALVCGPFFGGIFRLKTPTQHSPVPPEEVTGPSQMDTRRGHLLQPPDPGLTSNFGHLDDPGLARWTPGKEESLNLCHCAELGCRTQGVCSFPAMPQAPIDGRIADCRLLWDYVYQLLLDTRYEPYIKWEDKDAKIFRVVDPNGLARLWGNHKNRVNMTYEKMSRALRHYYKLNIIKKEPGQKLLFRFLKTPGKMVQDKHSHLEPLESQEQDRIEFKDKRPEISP
# Method in brief: as §1
# ELF5 = biological target: T11, ELF5 (Homo sapiens, UniProt Q9UKW6-2 1-255); details: protein: recombinant; tags: N-terminal GST; dsDNA, one strand shown
# T11 sequence: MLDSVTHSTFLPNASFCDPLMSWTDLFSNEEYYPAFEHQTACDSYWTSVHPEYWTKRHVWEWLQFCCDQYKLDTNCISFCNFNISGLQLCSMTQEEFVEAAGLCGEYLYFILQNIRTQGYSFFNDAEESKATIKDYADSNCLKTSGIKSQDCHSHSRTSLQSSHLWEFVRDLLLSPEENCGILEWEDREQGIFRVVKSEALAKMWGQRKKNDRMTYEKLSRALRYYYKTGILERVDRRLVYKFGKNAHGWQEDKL
# Method in brief: as §1
# ETV3 = biological target: T12, ETV3 (Homo sapiens, UniProt P41162-2 1-143); details: protein: recombinant; tags: N-terminal GST; dsDNA, one strand shown
# T12 sequence: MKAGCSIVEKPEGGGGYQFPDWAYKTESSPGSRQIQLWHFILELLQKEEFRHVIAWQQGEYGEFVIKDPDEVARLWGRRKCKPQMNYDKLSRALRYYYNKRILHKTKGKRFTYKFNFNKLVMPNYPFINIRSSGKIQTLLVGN
# Method in brief: as §1
# ETV6 = ETV6 (Homo sapiens, UniProt P41212 1-452); details: protein: recombinant; tags: N-terminal GST; dsDNA, one strand shown
# ETV6, sequence (P41212 whole entry): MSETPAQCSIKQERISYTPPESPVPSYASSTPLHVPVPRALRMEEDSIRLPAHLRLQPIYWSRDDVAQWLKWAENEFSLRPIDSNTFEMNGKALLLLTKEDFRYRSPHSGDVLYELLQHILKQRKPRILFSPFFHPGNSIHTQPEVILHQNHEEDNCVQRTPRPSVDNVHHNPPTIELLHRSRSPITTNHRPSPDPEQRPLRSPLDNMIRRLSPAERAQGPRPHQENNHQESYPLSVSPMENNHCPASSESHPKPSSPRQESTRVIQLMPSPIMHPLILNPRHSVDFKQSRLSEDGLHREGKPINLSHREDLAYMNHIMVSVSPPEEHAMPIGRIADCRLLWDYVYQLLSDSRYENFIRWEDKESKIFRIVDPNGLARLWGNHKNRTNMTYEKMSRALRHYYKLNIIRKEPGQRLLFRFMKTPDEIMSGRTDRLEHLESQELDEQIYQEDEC
# Method in brief: as §1
sequence,measurement,setting,value
ATTTTA,binding signal,FEV,"1.25 fold enrichment (6-mer frequency, TF over GST control)"
same,binding signal,ETV5,"1.23 fold enrichment (6-mer frequency, TF over GST control)"
same,binding signal,HSF1,"1.45 fold enrichment (6-mer frequency, TF over GST control)"
same,binding signal,SPIC,"1.36 fold enrichment (6-mer frequency, TF over GST control)"
same,binding signal,ELF4,"1.32 fold enrichment (6-mer frequency, TF over GST control)"
same,binding signal,ELK4,"1.37 fold enrichment (6-mer frequency, TF over GST control)"
same,binding signal,ETV2,"1.29 fold enrichment (6-mer frequency, TF over GST control)"
same,binding signal,ELF3,"1.23 fold enrichment (6-mer frequency, TF over GST control)"
same,binding signal,CRX,"1.83 fold enrichment (6-mer frequency, TF over GST control)"
same,binding signal,ETV1,"1.25 fold enrichment (6-mer frequency, TF over GST control)"
same,binding signal,ERF,"1.27 fold enrichment (6-mer frequency, TF over GST control)"
same,binding signal,ETV3L,"1.43 fold enrichment (6-mer frequency, TF over GST control)"
same,binding signal,ETS2,"1.33 fold enrichment (6-mer frequency, TF over GST control)"
same,binding signal,SPDEF,"1.23 fold enrichment (6-mer frequency, TF over GST control)"
same,binding signal,ETV7,"1.37 fold enrichment (6-mer frequency, TF over GST control)"
same,binding signal,ELF5,"1.2 fold enrichment (6-mer frequency, TF over GST control)"
same,binding signal,ETV3,"1.26 fold enrichment (6-mer frequency, TF over GST control)"
same,binding signal,ETV6,"1.26 fold enrichment (6-mer frequency, TF over GST control)"
